One assay deals with AAK1. Further details: species or system human, MV4-11 + K-562 + COLO205 + SK-N-BE2 + OVCAR-8. Particulars: read-out: apparent Kd, n = 1.
In the next assay the test system is BMP2K. Further details: species or system human, MV4-11 + K-562 + COLO205 + SK-N-BE2 + OVCAR-8. Conditions: read-out: apparent Kd, n = 1.
The test system of the next assay is CSNK2A1;CSNK2A3. Set-up: species or system human, MV4-11 + K-562 + COLO205 + SK-N-BE2 + OVCAR-8. Conditions: read-out: apparent Kd, n = 1.
A further assay concerns CSNK2A2. Set-up: species or system human, MV4-11 + K-562 + COLO205 + SK-N-BE2 + OVCAR-8. Conditions: read-out: apparent Kd, n = 1.
Another assay deals with FLT4. Further details: species or system human, MV4-11 + K-562 + COLO205 + SK-N-BE2 + OVCAR-8. Particulars: read-out: apparent Kd, compound concentrations: 100 nM and 1000 nM (sheet 'Samples'), n = 1.
The subject of another assay is GAK. Set-up: species or system human, MV4-11 + K-562 + COLO205 + SK-N-BE2 + OVCAR-8. Conditions: read-out: apparent Kd, n = 1.
In a further assay the test system is GSK3A. Further details: species or system human, MV4-11 + K-562 + COLO205 + SK-N-BE2 + OVCAR-8. Particulars: read-out: apparent Kd, compound concentrations: 100 nM and 1000 nM (sheet 'Samples'), n = 1.
For a further assay, the system named is GSK3B. Set-up: species or system human, MV4-11 + K-562 + COLO205 + SK-N-BE2 + OVCAR-8. Conditions: read-out: apparent Kd, compound concentrations: 100 nM and 1000 nM (sheet 'Samples'), n = 1.
Another assay relates to MELK. Further details: species or system human, MV4-11 + K-562 + COLO205 + SK-N-BE2 + OVCAR-8. Particulars: read-out: apparent Kd, compound concentrations: 100 nM and 1000 nM (sheet 'Samples'), n = 1.
Another assay deals with NUAK1. Set-up: species or system human, MV4-11 + K-562 + COLO205 + SK-N-BE2 + OVCAR-8. Particulars: read-out: apparent Kd, n = 1.
For a further assay, the system named is PAK4. Set-up: species or system human, MV4-11 + K-562 + COLO205 + SK-N-BE2 + OVCAR-8. Particulars: read-out: apparent Kd, compound concentrations: 100 nM and 1000 nM (sheet 'Samples'), n = 1.
The subject of another assay is PKN1. Set-up: species or system human, MV4-11 + K-562 + COLO205 + SK-N-BE2 + OVCAR-8. Particulars: read-out: apparent Kd, compound concentrations: 100 nM and 1000 nM (sheet 'Samples'), n = 1.
The next assay deals with PKN3. Further details: species or system human, MV4-11 + K-562 + COLO205 + SK-N-BE2 + OVCAR-8. Particulars: read-out: apparent Kd; compound concentrations: 100 nM and 1000 nM (sheet 'Samples'), CATDS: 6.8634871166861197E-3; n = 1.
The subject of another assay is PRKAG1. Set-up: species or system human, MV4-11 + K-562 + COLO205 + SK-N-BE2 + OVCAR-8. Conditions: read-out: apparent Kd, compound concentrations: 100 nM and 1000 nM (sheet 'Samples'), n = 1.
The target of a further assay is Q6ZSR9 (human, UniProt Q6ZSR9). Set-up: species or system MV4-11 + K-562 + COLO205 + SK-N-BE2 + OVCAR-8. Conditions: read-out: apparent Kd, n = 1.
The next assay relates to RET. Further details: species or system human, MV4-11 + K-562 + COLO205 + SK-N-BE2 + OVCAR-8. Particulars: read-out: apparent Kd, compound concentrations: 100 nM and 1000 nM (sheet 'Samples'), n = 1.
The next assay has as its system SIK2. Further details: species or system human, MV4-11 + K-562 + COLO205 + SK-N-BE2 + OVCAR-8. Conditions: read-out: apparent Kd, n = 1.
The test system of another assay is CLK1. Further details: species or system human, MV4-11 + K-562 + COLO205 + SK-N-BE2 + OVCAR-8. Conditions: read-out: apparent Kd; compound concentrations: 100 nM and 1000 nM (sheet 'Samples'), CATDS: 1.0356916336546E-2; n = 1.
The subject of a further assay is CLK4. Further details: species or system human, MV4-11 + K-562 + COLO205 + SK-N-BE2 + OVCAR-8. Conditions: read-out: apparent Kd, n = 1.
[1] abbreviates: compound concentrations:100 nM and 1000 nM (sheet 'Samples').

Like-named read-outs stand apart in the source and are kept apart here.

Sequence of Q6ZSR9 (Q6ZSR9 whole entry, looked up): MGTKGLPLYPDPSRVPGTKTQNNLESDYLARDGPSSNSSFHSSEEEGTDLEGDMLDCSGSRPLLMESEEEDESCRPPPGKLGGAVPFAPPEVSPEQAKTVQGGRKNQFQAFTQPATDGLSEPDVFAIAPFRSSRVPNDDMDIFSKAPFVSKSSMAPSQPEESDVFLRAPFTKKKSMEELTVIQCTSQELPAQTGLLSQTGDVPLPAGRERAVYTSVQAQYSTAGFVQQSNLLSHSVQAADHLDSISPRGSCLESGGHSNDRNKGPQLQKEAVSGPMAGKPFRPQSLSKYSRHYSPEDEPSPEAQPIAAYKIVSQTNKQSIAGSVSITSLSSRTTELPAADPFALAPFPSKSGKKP

For the molecule `O=C(O)C(F)(F)F.O=C(O)C(F)(F)F.O=c1[nH]ccc2nc(N[C@@H]3CCCNC3)nc(Nc3ccc(S(=O)(=O)N4CCOCC4)cc3)c12.O=c1[nH]ccc2nc(N[C@@H]3CCCNC3)nc(Nc3ccc(S(=O)(=O)N4CCOCC4)cc3)c12` [GSK2177277A], the potency estimated from few doses was 0.0641 µM in the assay with AAK1 (compound concentrations: 100 nM and 1000 nM (sheet 'Samples'), CATDS: 1.8142496176493599E-2); 0.0236 µM in the assay on BMP2K (compound concentrations: 100 nM and 1000 nM (sheet 'Samples'), CATDS: 3.1293832570600401E-2); 0.292 µM in the assay with CSNK2A1;CSNK2A3 (compound concentrations: 100 nM and 1000 nM (sheet 'Samples'), CATDS: 9.7881749935300605E-3); 0.111 µM in the assay on CSNK2A2 (compound concentrations: 100 nM and 1000 nM (sheet 'Samples'), CATDS: 1.40967137709553E-2); 0.563 µM with FLT4 (CATDS: 8.0407033957096193E-3); 0.583 µM in the assay on GAK (compound concentrations: 100 nM and 1000 nM (sheet 'Samples'), CATDS: 7.9677595893025404E-3). For the same molecule, the potency estimated from few doses in the assay on GSK3A (CATDS: 2.6961640495366201E-2) is 0.0304 µM; in the assay with GSK3B (CATDS: 2.05762593754709E-2), 0.0498 µM; with MELK (CATDS: 1.3446305906565099E-2), 0.125 µM; with NUAK1 (compound concentrations: 100 nM and 1000 nM (sheet 'Samples'), CATDS: 0.191214314920645), 0.00202 µM; in the assay on PAK4 (CATDS: 1.6910585220633E-2) it was 0.0742 µM; in the assay on PKN1 (CATDS: 1.2984656701456401E-2) it was 0.136 µM. In addition, the potency estimated from few doses with PKN3 was 1.09 µM; with PRKAG1 (CATDS: 1.7529215817932601E-2), 0.0688 µM; with Q6ZSR9 (compound concentrations: 100 nM and 1000 nM (sheet 'Samples'), CATDS: 1.64498976329738E-2), 0.0787 µM; in the assay with RET (CATDS: 2.8395704553292499E-2) it was 0.0278 µM; in the assay with SIK2 (compound concentrations: 100 nM and 1000 nM (sheet 'Samples'), CATDS: 1.8714442667333402E-2), 0.0601 µM.
Regarding `COc1cc[nH]c1/C=C1\C(=O)Nc2ccc(F)c(C#CC3(O)CCNCC3)c21.Cl` [RO0282986-001], the potency estimated from few doses in the assay on AAK1 (compound concentrations: 100 nM and 1000 nM (sheet 'Samples'), CATDS: 4.4387438114571E-2) is 0.0517 µM; in the assay with BMP2K (compound concentrations: 100 nM and 1000 nM (sheet 'Samples'), CATDS: 9.1500909624849303E-2), 0.0178 µM; in the assay on CLK1, 1.16 µM; with CLK4 (compound concentrations: 100 nM and 1000 nM (sheet 'Samples'), CATDS: 1.25074250244867E-2), 0.634 µM; with CSNK2A1;CSNK2A3 (compound concentrations: 100 nM and 1000 nM (sheet 'Samples'), CATDS: 1.42353528510114E-2) it was 0.45 µM; with CSNK2A2 (compound concentrations: 100 nM and 1000 nM (sheet 'Samples'), CATDS: 2.2066768869253801E-2), 0.173 µM. For the same molecule, the potency estimated from few doses in the assay with FLT4 (CATDS: 1.2160517778916E-2) is 0.687 µM; in the assay on GAK (compound concentrations: 100 nM and 1000 nM (sheet 'Samples'), CATDS: 1.5691521545656201E-2) it was 0.356 µM; in the assay with GSK3A (CATDS: 1.8964305572366599E-2) it was 0.235 µM; in the assay on GSK3B (CATDS: 1.5746210655388199E-2), 0.353 µM; in the assay with MELK (CATDS: 1.9967026123172499E-2), 0.211 µM; in the assay with NUAK1 (compound concentrations: 100 nM and 1000 nM (sheet 'Samples'), CATDS: 4.1010981116741001E-2), 0.0586 µM. Further, the potency estimated from few doses in the assay with PAK4 (CATDS: 2.1447100630881601E-2) is 0.183 µM; in the assay on PKN1 (CATDS: 1.1966323436805501E-2), 0.72 µM; in the assay with PRKAG1 (CATDS: 1.1749589380403099E-2), 0.761 µM; with Q6ZSR9 (compound concentrations: 100 nM and 1000 nM (sheet 'Samples'), CATDS: 3.8240338432775099E-2) it was 0.0656 µM; in the assay on RET (CATDS: 4.4247015083228598E-2), 0.052 µM; in the assay with SIK2 (compound concentrations: 100 nM and 1000 nM (sheet 'Samples'), CATDS: 1.2903831315266401E-2), 0.581 µM.
For `Cc1cc(-c2ccnc(Nc3cccc(C#N)c3)n2)cc(C)c1O` [GSK1440913A], the potency estimated from few doses in the assay on AAK1 (compound concentrations: 100 nM and 1000 nM (sheet 'Samples'), CATDS: 0.22953291556049499) was 0.12 µM; in the assay on BMP2K (compound concentrations: 100 nM and 1000 nM (sheet 'Samples'), CATDS: 0.10539472264710199) it was 0.564 µM; with Q6ZSR9 (compound concentrations: 100 nM and 1000 nM (sheet 'Samples'), CATDS: 0.240078758272596), 0.111 µM.
With `CC(C)Oc1ccc2c(-c3ccnc(Nc4ccc(N5CCN(C)CC5)cc4)n3)cnn2n1` [GW696155X], the potency estimated from few doses in the assay with AAK1 (setting [1]) is 0.0354 µM; in the assay on BMP2K (setting [1]), 0.344 µM; in the assay with CLK4 (setting [1]) it was 1.57 µM; with CSNK2A1;CSNK2A3 (setting [1]) it was 0.416 µM; in the assay on CSNK2A2 (setting [1]), 0.201 µM; in the assay with GAK (setting [1]), 0.454 µM. The potency estimated from few doses in the assay with NUAK1 (setting [1]) was 1.03 µM; with Q6ZSR9 (setting [1]), 0.0396 µM; in the assay with SIK2 (setting [1]), 0.781 µM.
With `COc1ccc(-c2cc3c(N)ncnc3o2)cc1` [GW642138X], the potency estimated from few doses in the assay with AAK1 (compound concentrations: 100 nM and 1000 nM (sheet 'Samples'), CATDS: 9.3740609603759906E-2) is 2.1 µM.

The values are drawn from publication PMC11062922 (Nature Chemical Biology, 2023).
